Experimental data reported in PubChem BioAssay (NCI).
Where “and” joins values, the source holds several entries; their conditions need not be identical. Identical values can stand only once. About 83,000 compounds went through this panel and 20% of them were active in at least one assay; those are over-represented in the sample as a whole.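 Negative percent growth values reflect cell death: -40 means 40% of the cells present at the start died, and -100 means all died.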

Columns and labels:
Experiment in all cases: NCI-60 one-dose screen, 48 h (100 = growth as untreated, 0 = no growth, -100 = all killed)
Conditions in all cases: 10 µM unless noted; active = growth percent below 10; inactive = the rest
[1] = tested on: HCT-15 colon
[2] = tested on: HT29 colon
[3] = tested on: SNB-75 CNS
[4] = tested on: SNB-19 CNS
[5] = tested on: U251 CNS
[6] = tested on: PC-3 prostate
[7] = tested on: SK-MEL-5 melanoma
[8] = tested on: UACC-62 melanoma
[9] = tested on: LOX IMVI melanoma
[10] = tested on: SK-MEL-28 melanoma
[11] = tested on: SK-MEL-2 melanoma
[12] = tested on: EKVX NSCLC
[13] = tested on: SN12C renal
[14] = tested on: UO-31 renal
[15] = tested on: TK-10 renal
[16] = tested on: ACHN renal
[17] = tested on: CAKI-1 renal
[18] = tested on: A498 renal
[19] = tested on: CCRF-CEM leukemia
[20] = tested on: MOLT-4 leukemia

Measured: growth

Cc1ccc(S(=O)(=O)n2ccnc2)cc1
inactive: [1] 105% | [2] 106% | [3] 87.6% | [4] 117% | [5] 101% | [6] 103% | [7] 99.9% | [8] 92.7% | [9] 95.5% | [10] 111% | [11] 96.7% | [12] 90.7% | [13] 107% | [14] 89.9% | [15] 93% | [16] 104% | [17] 75.3% | [18] 96.5% | [19] 120% | [20] 138%

CCN(CC)C(=S)SCCO
inactive: [1] 107% | [2] 99.8% | [3] 89.4% | [4] 104% | [5] 98.2% | [6] 103% | [7] 99.7% | [8] 107% | [9] 97% | [10] 112% | [11] 105% | [12] 106% | [13] 105% | [14] 93.8% | [15] 86% | [16] 111% | [17] 107% | [18] 75.6% | [19] 100% | [20] 96.6%

Clc1ccc2sc(-c3ccccc3)nc2c1
inactive: [1] 100% | [2] 95.1% | [3] 67.7% | [4] 97.6% | [5] 105% | [6] 88% | [7] 91% | [8] 86.2% | [9] 101% | [10] 106% | [11] 77.2% | [12] 88.1% | [13] 95.6% | [14] 77.6% | [15] 126% | [16] 89.6% | [17] 90.7% | [18] 92.5% | [19] 87% | [20] 92.3%

COc1ccc([N+](=O)[O-])cc1OC
inactive: [1] 96.3% and 98.9% | [2] 112% and 101% | [3] 98% | [4] 102% and 107% | [5] 104% and 95.6% | [6] 94.1% and 102% | [7] 104% and 106% | [8] 104% and 107% | [9] 98.2% and 101% | [10] 95.9% and 107% | [11] 123% and 103% | [12] 98.6% and 102% | [13] 99.6% and 108% | [14] 76.2% and 99.1% | [15] 98.9% and 108% | [16] 99% and 93.5% | [17] 93.8% and 102% | [18] 73.1% and 128% | [19] 89.6% and 102% | [20] 91.2% and 104%

N=c1sc2ccccc2n1CC(=O)O
inactive: [1] 103% | [2] 98% | [3] 100% | [4] 101% | [5] 91.8% | [6] 92.7% | [7] 104% | [8] 97.2% | [9] 98.7% | [10] 112% | [11] 95.4% | [12] 104% | [13] 94.1% | [14] 86.4% | [15] 96.9% | [16] 105% | [17] 97.8% | [18] 102% | [19] 85.8% | [20] 117%

CCOC(=O)CN1CCC(C(=O)OCC)CC1
inactive: [1] 125% | [2] 104% | [3] 106% | [4] 110% | [5] 107% | [6] 88.8% | [7] 103% | [8] 94.6% | [9] 99.3% | [10] 108% | [11] 111% | [12] 127% | [13] 99.7% | [14] 94.9% | [15] 106% | [16] 111% | [17] 116% | [18] 91.5% | [19] 89.5% | [20] 106%

CN1C2C=CC(=O)C1C1C(=O)N(c3ccccc3)C(=O)C12 (stereo unspecified)
inactive: [1] 42% | [2] 48.8% | [3] 92.6% | [4] 95.7% | [5] 62.1% | [6] 54.8% | [7] 92% | [8] 84.3% | [9] 38.7% | [10] 95.4% | [11] 46.2% | [12] 106% | [13] 60.2% | [14] 53.9% | [15] 78.9% | [16] 63.9% | [17] 28% | [19] 50.5% | [20] 74.4%

CC(O)CCNC(c1ccccc1)C(O)c1ccccc1 (stereo unspecified)
inactive: [1] 109% | [2] 97.3% | [3] 96.5% | [4] 103% | [5] 106% | [6] 94.8% | [7] 109% | [8] 108% | [9] 99% | [10] 112% | [11] 99.4% | [12] 115% | [13] 108% | [14] 92.9% | [15] 106% | [16] 109% | [17] 104% | [19] 93.7% | [20] 102%

CCOP(C)(=O)/C(Cc1ccc(OC)c(OC)c1)=N\O (stereo unspecified)
inactive: [1] 104% | [2] 106% | [3] 88.7% | [4] 105% | [5] 107% | [6] 106% | [7] 96.1% | [8] 96% | [9] 96.5% | [10] 111% | [11] 111% | [12] 98.3% | [13] 103% | [14] 91.2% | [15] 107% | [16] 106% | [17] 103% | [18] 104% | [19] 110% | [20] 112%

O=C(O)C(Cc1ccc(OS(=O)(=O)Cc2ccccc2)cc1)NS(=O)(=O)Cc1ccccc1 (stereo unspecified)
inactive: [1] 99.5% and 108% | [2] 101% and 119% | [3] 85.7% and 94.9% | [4] 96.6% and 105% | [5] 104% | [6] 123% and 101% | [7] 97.5% and 108% | [8] 108% and 97.9% | [9] 98% | [10] 108% and 116% | [11] 110% and 108% | [12] 102% and 115% | [13] 110% and 104% | [14] 95.8% and 86.1% | [15] 101% and 110% | [16] 105% and 101% | [17] 90.9% and 98.6% | [18] 114% and 130% | [19] 115% and 112% | [20] 121% and 102%

Nc1ccc(Cl)c(S(=O)(=O)O)c1
inactive: [1] 101% | [2] 105% | [3] 93.3% | [4] 94.4% | [5] 99.8% | [6] 108% | [7] 101% | [8] 102% | [9] 97.5% | [10] 106% | [11] 88.2% | [12] 106% | [13] 96.6% | [14] 77.9% | [15] 98.5% | [16] 97.2% | [17] 95.2% | [19] 106% | [20] 109%

Nc1ccc(O)c(C(=O)O)c1
inactive: [1] 97.3% and 107% and 99.2% | [2] 111% and 113% and 115% | [3] 74.4% and 97.2% and 94.7% | [4] 91.9% and 104% and 117% | [5] 74.5% and 101% | [6] 89.6% and 105% | [7] 93.4% and 94.1% and 108% | [8] 91.3% and 102% and 84.2% | [9] 84% and 99.5% | [10] 94.7% and 116% and 115% | [11] 110% and 124% and 122% | [12] 101% and 99.5% and 106% | [13] 82% and 103% and 98.7% | [14] 101% and 92% and 67.8% | [15] 133% and 110% and 98.8% | [16] 99.3% and 108% and 82.8% | [17] 107% and 102% and 99.8% | [19] 106% | [20] 97.8% and 104% and 105%
